High-throughput results (PubChem BioAssay)
Compounds with a hit are over-represented: about 4.4% of the library has one in this group of screens.
tim23-1 inh: tim23-1 yeast growth inhibition; S. cerevisiae tim23-1 growth, BacTiter-Glo luminescence, 24 h; AID 463212; inhibition, % at 20 µM; 1.3% of 330,000 active;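 active = growth inhibition of the mutant yeast at or above 50%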;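 also: temperature-sensitive mutant grown at 25 °C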
TIM10 inh: TIM10 yeast growth inhibition; S. cerevisiae TIM10 strain growth, BacTiter-Glo luminescence, 24 h; inhibition, % at 10 µM; 1.4% of 330,000 active; AID 463195;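 active = inhibition of 40% or more at the single tested concentration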;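 also: wild-type TIM10 isogenic control strain grown at permissive 25 °C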
SUMO Mot1 rescue: blocks SUMOylation pathway, rescuing yeast Mot1-301 growth | growth rescue, % at 18.8 µM | 1% of 320,000 active | AID 2716 | S. cerevisiae Mot1-301 growth rescue, ATP luminescence, 38.5C; percent above DMSO median, 100 means doubled;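 active = every valid replicate shows activation above 250% relative to neutral control wells; inactive = the rest, any valid replicate at or below 250%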
tim10-1 inh: tim10-1 yeast growth inhibition. S. cerevisiae tim10-1 ts strain growth, BacTiter-Glo, 24 h. inhibition, % at 20 µM. 2.2% of 330,000 active. AID 463190;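 active = inhibition of at least 40%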;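 also: mutant grown at 25 °C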
PfHsp90 yeast 2: inhibits growth of yeast expressing Plasmodium falciparum Hsp90 | S. cerevisiae expressing PfHsp90, BacTiter-Glo ATP, 48 h; yeast lacking PDR1 and PDR3 efflux regulators | 0.32% of 310,000 active | inhibition, % at 9.4 µM | AID 504621;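 active = every replicate shows inhibition above about 80%, whatever the replicate mean, limit read from the data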
Yeast Mot1 SUMO: SUMO pathway inhibitors in yeast Mot1-301 growth | AID 493004 | S. cerevisiae Mot1-301 galactose growth, ATP luminescence, 24 h; -100 = growth of slx-deleted rescue strain | growth activity, percent, % at 42 µM | shares compounds with SUMO Mot1 rescue | 2,300 tested, under 10 active;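 active = Signal drops as the depositor expects, and the fitted half-maximal dose is no more than ten times the top valid tested dose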;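 also: more negative values mean stronger growth rescue toward the control strain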
Of the large screens only hits and unclear results are named; the others gave an inactive call (follow-up assays come after a bar, where shown); ! = not confirmed by another sample.

CC(=O)Nc1ccc(C(=O)NCCCOC(C)C)cc1	SUMO Mot1 rescue 798 | Yeast Mot1 SUMO inactive
CC(CC(=O)c1cccs1)CC(=O)c1cccs1	none
Cn1c(=O)[nH]c(Nc2ccc(F)cc2)c([N+](=O)[O-])c1=O	none
CC(C)Sc1ccc(C(=O)Nc2ccc(F)cc2F)cn1	SUMO Mot1 rescue 537 | Yeast Mot1 SUMO inactive
Cc1ccc(NC(=O)COc2ccccc2C(=O)NCCN(C)C)cc1	SUMO Mot1 rescue 800 (no result: PfHsp90 yeast 2) | Yeast Mot1 SUMO inactive
Cn1c(SCC(=O)Nc2nnc(-c3ccccc3)o2)nnc1C1CC1	SUMO Mot1 rescue 545 | Yeast Mot1 SUMO inactive
CCCCc1nc(SCC(=O)Nc2cccc(Cl)c2)n[nH]1	none
CN1CCN(C(=S)NC(=O)c2ccccc2Br)CC1	none
CC1=CC2=NC(=O)/C(=C\c3cc(C)n(-c4ccccc4)c3C)C(=N)N2O1	SUMO Mot1 rescue 511 | Yeast Mot1 SUMO inactive
CCOCCCNC(=O)c1cn(CC)c2ccc(S(=O)(=O)N3CCCC3)cc2c1=O	none
O=C(c1ccc(COc2ccccc2Cl)o1)N1N=C(C(F)F)CC1(O)C(F)F (centres undefined)	SUMO Mot1 rescue 438 | Yeast Mot1 SUMO inactive
CCCN1CN=C(Nc2nc3ccccc3o2)NC1	none
CCC(=O)c1ccc(OCC(=O)OCC(=O)N2CCc3ccccc32)cc1	none (no result: PfHsp90 yeast 2)
Cc1cc(Cc2ccc([N+](=O)[O-])cc2)c(C)cn1	none
O=c1[nH]c(=O)n(C2CCCO2)cc1Br (centres undefined)	SUMO Mot1 rescue 678 | Yeast Mot1 SUMO inactive
C[C@H]1CN=C(Nc2ccccc2)N1CCC1CCCC1	SUMO Mot1 rescue 921 | Yeast Mot1 SUMO inactive
CCOC(=O)CS(=O)(=O)c1ccc2ccccc2c1	SUMO Mot1 rescue 955 | Yeast Mot1 SUMO inactive
O=C(CCN1CCc2ccccc2C1)Nc1ccc2c(c1)OCO2	SUMO Mot1 rescue 836 | Yeast Mot1 SUMO inactive
COc1cc(/C=C(/C#N)c2ccccc2)ccc1Oc1ccc([N+](=O)[O-])cn1	none (no result: PfHsp90 yeast 2)
CC(=O)Nc1ccccc1C(=O)C(=O)Nc1ccc(C(=O)NCC2CCCO2)cc1 (centres undefined)	SUMO Mot1 rescue 917 | Yeast Mot1 SUMO inactive
O=C1CN(C(=O)COC(=O)c2ccccc2NCc2ccco2)c2ccccc2N1	SUMO Mot1 rescue 728 | Yeast Mot1 SUMO inactive
O=C(Nc1ccccc1)N1CCn2c1nc1ccccc12	none
CC(=O)NC1CCCN(O)C(=O)/C=C(\C)CCOC(=O)C(NC(C)=O)CCCN(O)C(=O)/C=C(\C)CCOC(=O)C(NC(C)=O)CCCN(O)C(=O)/C=C(\C)CCOC1=O (centres undefined)	SUMO Mot1 rescue 559 (no result: PfHsp90 yeast 2) | Yeast Mot1 SUMO inactive
CC(=O)Nc1ccccc1C(=O)C(=O)Nc1cccc(C(=O)NCC2CCCO2)c1 (centres undefined)	none (no result: PfHsp90 yeast 2)
Fc1ccc(-c2cc(C(F)(F)F)nc(NCc3cccs3)n2)cc1	SUMO Mot1 rescue 458 (no result: PfHsp90 yeast 2) | Yeast Mot1 SUMO inactive
COc1ccc(C(C)=O)cc1COc1ccc(F)cc1	none
O=C(O)C1(Nc2ccc([N+](=O)[O-])cc2[N+](=O)[O-])CCCC1	none (no result: tim23-1 inh, TIM10 inh, SUMO Mot1 rescue, tim10-1 inh)
CCN1C/C(=C/c2cccc([N+](=O)[O-])c2)C(=O)/C(=C/c2cccc([N+](=O)[O-])c2)C1	PfHsp90 yeast 2 102 (no result: tim23-1 inh, TIM10 inh, tim10-1 inh)
C/C=C\C=C/C(=O)Nc1cccc(C2=NOC3(C2)C[C@@H](C(N)=O)N(C(=O)c2ccccc2)C3)c1 (some centres undefined)	SUMO Mot1 rescue 433 (no result: PfHsp90 yeast 2) | Yeast Mot1 SUMO inactive
Cc1ccc(C)c(OCCCC(=O)N2CCOCC2)c1	SUMO Mot1 rescue 689 | Yeast Mot1 SUMO inactive
CCOC(=O)C1=C(COC(=O)/C=C/c2cccc(F)c2)NC(=O)NC1C (centres undefined)	none
CC(=O)Nc1ccc(S(=O)(=O)Nc2cccc(-c3ccc4nncn4n3)c2)cc1	SUMO Mot1 rescue 528 | Yeast Mot1 SUMO inactive
COc1ccc(CCC(=O)Nc2ccc3c(c2)OCCO3)cc1	none
CCC(C)N1C(=O)CN(C2CCCCCC2)C(=O)C1c1ccccc1F (centres undefined)	SUMO Mot1 rescue 422 | Yeast Mot1 SUMO inactive
Cc1ccc(C(C(=O)NC2CCCCC2)N(CC2CCCO2)C(=O)CNC(=O)c2cccs2)cc1 (centres undefined)	none
O=C(Cc1cccs1)Nc1ccccc1F	none
